Several values for one entry are separate records, joined by “and”; a condition that tells them apart may be missing. Equal values may be shown once. Records with an inconclusive call do not appear. Where a structure was tested more than once in an assay, its records may differ in their call. Activity calls are given as the source filed them. Unless noted, the call rests on the fitted dose curve; in most records, active means well fitted curve in the direction sought with a large enough effect in the repeat runs; inconclusive means weak or mixed curves; inactive means no such curve, though single readings can be large; an effect the other way counts as inactive or inconclusive.
Tests used:
[1] = A CellTox Green Cytotoxicity Assay to monitor cytotoxicity in HEK293 cells - 32 hour (AID 1224881); further: nearly all actives have a fitted effect of over 40% in size; further: potency means the concentration at half of the fitted maximal effect
Outline: (§1)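 Read-out: fluorescence of a cell-impermeant cyanine dye staining DNA of dead cells, proportional to cytotoxicity. HEK293, 600 cells/well with reagent, compound (23 nL DMSO) added after 5 h; reads at 0, 8, 16, 24, 32, 40 h.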

[2] = A CellTox Green Cytotoxicity Assay to monitor cytotoxicity in HepG2 cells - 0 hour (AID 1224882); further: nearly all actives have a fitted effect of over 35% in size; further: potency means the concentration at half of the fitted maximal effect; on Cytotoxicity: on the % scale 0 is the no-effect control and ±100 the full control effect
Outline: (§2)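 HepG2, 600 cells/well premixed w/ CellTox Green; 5 h settle, 37 C/5% CO2; pintool cpd add (DMSO); 37 C, 40 h; fluorescence read at 0, 8, 16, 24, 32, 40 h.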

[3] = A CellTox Green Cytotoxicity Assay to monitor cytotoxicity in HepG2 cells - 32 hour (AID 1224883); further: nearly all actives have a fitted effect of over 50% in size; further: potency means the concentration at half of the fitted maximal effect
Outline: as §2

[4] = A CellTox Green Cytotoxicity Assay to monitor cytotoxicity in HEK293 cells - 8 hour (AID 1224884); further: nearly all actives have a fitted effect of over 35% in size; further: potency means the concentration at half of the fitted maximal effect
Outline: as §1

[5] = qHTS RealTime-Glo MT Cell Viability Assay in HepG2 cells - 16 hour (AID 1224885); further: nearly all actives have a fitted effect of over 50% in size; further: potency means the concentration at half of the fitted maximal effect
Outline: (§3)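 Compound treatment began 5 h after plating HepG2 cells (600/well) with NanoLuc luciferase and prosubstrate. Plates stayed at 37 C for 40 h; luminescence was captured at six time points, 0 h through 40 h.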

[6] = qHTS RealTime-Glo MT Cell Viability Assay in HEK293 cells - 24 hour (AID 1224886); further: nearly all actives have a fitted effect of over 50% in size; further: potency means the concentration at half of the fitted maximal effect
Outline: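 Quantitative high-throughput screen of the Tox21 10K library in HEK293: cells and RealTime-Glo reagents plated together, compound added at 5 h, luminescence monitored through 40 h at 37 C.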

[7] = A CellTox Green Cytotoxicity Assay to monitor cytotoxicity in HEK293 cells - 16 hour (AID 1224888); further: nearly all actives have a fitted effect of over 35% in size; further: potency means the concentration at half of the fitted maximal effect; on activity change: on the % scale 0 is the no-effect control and ±100 the full control effect
Outline: as §1

[8] = qHTS RealTime-Glo MT Cell Viability Assay in HepG2 cells - 0 hour (AID 1224889); further: on the % scale 0 is the no-effect control and ±100 the full control effect; nearly all actives have a fitted effect of over 50% in size
Outline: as §3

[9] = A CellTox Green Cytotoxicity Assay to monitor cytotoxicity in HepG2 cells - 8 hour (AID 1224890); further: nearly all actives have a fitted effect of over 45% in size; further: potency means the concentration at half of the fitted maximal effect
Outline: as §2

[10] = qHTS assay to identify small molecule antagonists of the estrogen receptor alpha (ER-alpha) signaling pathway using the BG1 cell line in the presence of 0.1 nM 17-beta-estradiol - cell viability counter screen (AID 1259241); further: nearly all actives have a fitted effect of over 40% in size; further: potency means the concentration at half of the fitted maximal effect
Outline: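 The cell line endogenously expresses full-length ER-alpha and carries four EREs driving luciferase. Cells are cultured 5 days hormone-free, treated 22 hr with compounds and 0.1 nM estradiol, then viability is read by fluorescence.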

[11] = qHTS assay to identify small molecule antagonists of the androgen receptor (AR) signaling pathway using the MDA cell line in the presence of 0.5 nM R1881 - cell viability counter screen (AID 1259242); further: nearly all actives have a fitted effect of over 45% in size; further: potency means the concentration at half of the fitted maximal effect
Outline: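 Live-cell protease fluorescence, CellTiter-Fluor, 30 min at 37C. Cells: MDA-kb2, 3,000/well, preincubated 5 hr. Compounds plus 0.5 nM R1881 final, 16 hr, 37C, 0% CO2.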

[12] = molecular target: Androgen receptor (Homo sapiens) (UniProt P10275); assay: qHTS assay to identify small molecule antagonists of the androgen receptor (AR) signaling pathway using the MDA cell line in the presence of 0.5 nM R1881 (AID 1259243)
Outline: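 MDA-kb2, MMTV-luc (AR/GR elements); 3,000 cells/well; cpd + 0.5 nM R1881 final; 16 hr 37C, 0% CO2; ONE-Glo 30 min RT; luminescence.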

[13] = molecular target: Estrogen receptor (Homo sapiens) (UniProt P03372); assay: qHTS assay to identify small molecule antagonists of the estrogen receptor alpha (ER-alpha) signaling pathway using the BG1 cell line in the presence of 0.1 nM 17-beta-estradiol (AID 1259244); further: nearly all actives have a fitted effect of over 50% in size; further: potency means the concentration at half of the fitted maximal effect
Outline: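 Luminescence after ONE-Glo (30 min, room temperature) measured ERE-luciferase activity in VM7Luc4E2 cells treated 22 h with compound and 0.1 nM final 17beta-estradiol as stimulator.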

[14] = qHTS assay to identify small molecule phospholipidosis (PLD) inducers (AID 1259344; active means well fitted curve in the direction sought with a large enough effect; an effect the other way counts as inactive or inconclusive; further: on the % scale 0 is the no-effect control and ±100 the full control effect)
Outline: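 After 4 h attachment on collagen I, HepG2 cells were dosed with compound alongside LipidTOX Red, kept 24 h at 37 C, fixed, and imaged for lamellar phospholipid pits.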

[15] = qHTS assay to identify small molecule HDAC inhibitors (AID 1259364); further: potency means the concentration at half of the fitted maximal effect;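 further: wild-type HCT-116 cells with endogenous class I/II HDAC activity; nearly all actives have a fitted effect of over 45% in size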
Outline: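 HCT-116 (wild type), 1,500 cells/well, overnight; compound 2 hr 37C 5% CO2; HDAC-Glo I/II reagent 30 min RT; luminescence readout.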

[16] = qHTS assay to identify small molecule HDAC inhibitors - cell viability counter screen (AID 1259365); further: nearly all actives have a fitted effect of over 50% in size; further: potency means the concentration at half of the fitted maximal effect; on activity change, negative = cytotoxicity: series mostly up to about 92 µM; on the % scale 0 is the no-effect control and ±100 the full control effect
Outline: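 Viability readout: CellTiter-Glo luminescence. Wild-type HCT-116 cells, 2hr compound treatment following overnight attachment at 37 C.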

[17] = qHTS assay to identify small molecule agonists of the sonic hedgehog signaling (Shh) pathway - cell viability counter screen (AID 1259366); further: nearly all actives have a fitted effect of over 50% in size; further: potency means the concentration at half of the fitted maximal effect
Outline: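 Viability measured fluorometrically (CellTiter-Fluor, 1hr, 37C) in 3T3 Gli1-Luc reporter cells after 23hr compound exposure within a 24hr incubation at 37C/5% CO2.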

[18] = qHTS assay to identify small molecule antagonists of the sonic hedgehog signaling (Shh) pathway - cell viability counter screen (AID 1259367); further: nearly all actives have a fitted effect of over 55% in size; further: potency means the concentration at half of the fitted maximal effect
Outline: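 Conditioned medium drove Shh signaling in 3T3 Gli1-Luc cells exposed to compounds at 37C and 5% CO2. Viability was determined from CellTiter-Fluor fluorescence, with reagent incubated 1 hr after 23 hr of treatment.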

[19] = qHTS assay to identify small molecule agonists of the sonic hedgehog signaling (Shh) pathway (AID 1259368; calls by dose curve;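 further: NIH/3T3-derived 3T3Gli1-Luc cells carrying a stable Gli1-driven firefly luciferase reporter; series mostly up to about 92 µM; on the % scale 0 is the no-effect control and ±100 the full control effect; nearly all actives have a fitted effect of over 15% in size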)
Outline: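 Read-out: firefly luciferase luminescence from a Gli1 response element reporter stably integrated in NIH/3T3-derived 3T3Gli1-Luc cells, measured 30 min at room temperature after reagent addition. Compound exposure lasted 24 hr at 37 C, 5% CO2.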

[20] = qHTS RealTime-Glo MT Cell Viability Assay in HEK293 cells - 8 hour (AID 1224887); further: nearly all actives have a fitted effect of over 50% in size; further: potency means the concentration at half of the fitted maximal effect
Outline: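 Luminescence readout at each listed time point; HEK293, 600 cells/well, RealTime-Glo MT reagent added with cells; compounds pinned (23 nL in DMSO) after 5 h at 37 C; continuous culture at 37 C.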

Sequence of Estrogen receptor (Homo sapiens) (P03372 whole entry, looked up): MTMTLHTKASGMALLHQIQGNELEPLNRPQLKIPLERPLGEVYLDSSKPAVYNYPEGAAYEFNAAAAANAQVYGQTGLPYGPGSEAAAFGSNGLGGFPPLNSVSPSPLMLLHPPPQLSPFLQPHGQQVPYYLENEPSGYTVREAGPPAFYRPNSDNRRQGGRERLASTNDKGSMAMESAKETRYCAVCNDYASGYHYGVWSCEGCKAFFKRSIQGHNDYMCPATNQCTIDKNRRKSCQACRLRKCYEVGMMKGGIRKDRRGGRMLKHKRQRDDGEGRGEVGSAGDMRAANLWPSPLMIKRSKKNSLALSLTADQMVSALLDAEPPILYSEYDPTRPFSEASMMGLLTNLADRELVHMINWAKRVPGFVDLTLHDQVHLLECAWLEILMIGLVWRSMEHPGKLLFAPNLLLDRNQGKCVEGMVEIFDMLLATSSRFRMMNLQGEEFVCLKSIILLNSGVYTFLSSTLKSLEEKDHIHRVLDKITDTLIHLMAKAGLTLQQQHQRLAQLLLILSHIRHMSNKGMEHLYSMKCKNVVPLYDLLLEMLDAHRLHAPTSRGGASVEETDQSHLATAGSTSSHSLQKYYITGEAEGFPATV
Sequence of Androgen receptor (Homo sapiens) (P10275 whole entry, looked up): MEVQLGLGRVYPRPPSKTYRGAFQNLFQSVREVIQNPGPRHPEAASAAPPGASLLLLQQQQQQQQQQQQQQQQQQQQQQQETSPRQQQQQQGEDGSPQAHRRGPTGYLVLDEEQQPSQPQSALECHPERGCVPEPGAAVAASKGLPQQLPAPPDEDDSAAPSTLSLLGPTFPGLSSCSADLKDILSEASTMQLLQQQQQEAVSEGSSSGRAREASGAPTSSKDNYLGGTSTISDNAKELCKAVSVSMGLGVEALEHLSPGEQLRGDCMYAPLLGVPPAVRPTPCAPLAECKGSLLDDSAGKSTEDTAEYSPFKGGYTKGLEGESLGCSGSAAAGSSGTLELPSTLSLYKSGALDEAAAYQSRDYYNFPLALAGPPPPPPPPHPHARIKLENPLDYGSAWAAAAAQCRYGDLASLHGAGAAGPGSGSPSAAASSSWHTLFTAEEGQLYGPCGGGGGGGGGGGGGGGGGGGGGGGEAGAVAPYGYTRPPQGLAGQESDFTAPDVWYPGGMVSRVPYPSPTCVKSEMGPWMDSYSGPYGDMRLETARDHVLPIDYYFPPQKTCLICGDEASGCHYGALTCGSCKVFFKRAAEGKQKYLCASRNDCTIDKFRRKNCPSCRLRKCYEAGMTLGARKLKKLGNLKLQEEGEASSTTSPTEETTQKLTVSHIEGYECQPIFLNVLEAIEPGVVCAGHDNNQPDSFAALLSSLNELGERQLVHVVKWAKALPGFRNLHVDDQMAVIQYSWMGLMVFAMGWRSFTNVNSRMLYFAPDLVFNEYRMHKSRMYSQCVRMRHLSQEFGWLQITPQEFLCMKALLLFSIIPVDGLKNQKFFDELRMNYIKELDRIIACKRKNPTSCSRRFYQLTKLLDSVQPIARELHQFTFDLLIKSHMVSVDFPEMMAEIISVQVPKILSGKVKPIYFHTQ

[O-][n+]1ccccc1SSc1cccc[n+]1[O-]
active: Potency [1] 2.93 µM | Potency [2] 11.7 µM | Potency [3] 0.585 µM | Potency [4] 10.4 µM | Potency [5] 0.233 µM | Potency [6] 1.31 µM | Potency [7] 8.27 µM | Potency [9] 10.4 µM | Potency [10] 0.411 µM | Potency [11] 0.326 µM | Potency [12] 0.291 µM | Potency [13] 0.13 µM | Potency [15] 1.83 µM | Potency [17] 0.13 µM | Potency [18] 0.291 µM
inactive: activity change, negative = cytotoxicity [8] -1.89% [at 15.8 µM] | Potency [14] | activity change, negative = cytotoxicity [16] 12.3% [at 19 µM] | activity change [19] -7.63% [at 18.9 µM, stronger effect = higher value]

CCN(C(=O)N(CC)c1ccccc1)c1ccccc1
inactive: Potency [1] | Potency [2] | Potency [3] | Potency [4] | Potency [5] | Potency [7] | Potency [8] | Potency [9] | Potency [10] | Potency [15] | Potency [16] | Potency [17] | Potency [18] | Potency [19]

CCCCCCCC[P+](CCCCCCCC)(CCCCCCCC)CCCCCCCC
inactive: Potency [2] | Potency [15] | Potency [19]
active: Potency [1] 4.87 µM | Potency [3] 10.9 µM | Potency [4] 10.9 µM | Potency [5] 17.3 µM | Potency [6] 1.73 µM | Potency [20] 6.13 µM | Potency [9] 17.3 µM | Potency [10] 21.6 µM | Potency [11] 4.3 µM | Potency [13] 0.43 µM | Potency [16] 34.2 µM | Potency [17] 12.1 µM | Potency [18] 17.1 µM

Cc1cc(N)c(S(=O)(=O)O)cc1Cl
inactive: Potency [1] | Potency [2] | Potency [3] | Potency [4] | Potency [20] | Potency [7] | Potency [8] | Potency [9] | Potency [10] | Potency [11] | Potency [15] | Potency [16] | Potency [17] | Potency [18] | Potency [19]

CCC(Cl)C(Cl)C(Cl)CC(Cl)C(Cl)C(C)Cl (centres undefined)
inactive: Potency [1] | Potency [2] | Potency [3] | Potency [4] | Potency [6] | Potency [8] | Potency [9] | Potency [10] | Potency [11] | Potency [15] | Potency [16] | Potency [17] | Potency [18] | Potency [19]

CC(C)(C)c1ccc(C(=O)O)cc1
inactive: Potency [1] | Potency [2] | Potency [3] | Potency [4] | Potency [6] | Potency [20] | Potency [7] | Potency [8] | Potency [9] | Potency [10] | Potency [11] | Potency [15] | Potency [16] | Potency [17] | Potency [18]

Oc1ccc(Cl)cc1Sc1cc(Cl)ccc1O
active: Potency [3] 48.9 µM and 26.8 µM | Potency [6] 19.5 µM and 23.9 µM | Potency [20] 24.5 µM | Potency [11] 29.8 µM
30.6 µM (active) and inactive: Potency [17] | Potency [18]
43.6 µM (active) and inactive: Potency [1]
inactive: Potency [2] | Potency [4] | Potency [8] | Potency [9] | Potency [10] | Potency [14] | Potency [15] | Potency [16]

Cc1cc(O)c(C(C)(C)C)cc1Sc1cc(C(C)(C)C)c(O)cc1C
inactive: Potency [2] | Potency [4] | Potency [7] | Potency [8] | Potency [9] | Potency [19]
active: Potency [1] 54.8 µM | Potency [3] 61.5 µM | Potency [6] 21.8 µM | Potency [20] 24.5 µM | Potency [11] 43.2 µM | Potency [12] 24.3 µM | Potency [13] 30.6 µM | Potency [16] 61 µM | Potency [17] 19.3 µM | Potency [18] 19.3 µM

CCC(N)(CO)CO
inactive: Potency [1] | Potency [2] | Potency [3] | Potency [4] | Potency [6] | Potency [20] | Potency [7] | Potency [8] | Potency [9] | Potency [10] | Potency [11] | Potency [15] | Potency [16] | Potency [17] | Potency [18] | Potency [19]

[Cl][Au]([Cl])[Cl]
active: Potency [1] 19.5 µM | Potency [3] 11 µM | Potency [6] 3.89 µM | Potency [7] 49 µM | Potency [10] 68.6 µM | Potency [11] 24.3 µM | Potency [18] 4.86 µM
inactive: Potency [2] | Potency [4] | Potency [8] | Potency [15] | Potency [16] | Potency [19]

CCCCCCCCS(=O)C(C)Cc1ccc2c(c1)OCO2 (centres undefined)
inactive: Potency [1] | Potency [2] | Potency [3] | Potency [4] | Potency [5] | Potency [8] | Potency [9] | Potency [10] | Potency [11] | Potency [15] | Potency [16] | Potency [19]

Nc1c2ccccc2nc2ccccc12
active: Potency [1] 43.1 µM | Potency [3] 12.1 µM and 10.7 µM | Potency [6] 7.66 µM and 21.3 µM
inactive: Potency [2] | Potency [4] | Potency [7] | Potency [8] | Potency [9] | Potency [10] | Potency [13] | Potency [14] | Potency [15] | Potency [16] | Potency [18] | Potency [19]

N=C1C=CC(=C(c2ccc(N)cc2)c2ccc(N)cc2)C=C1
inactive: Potency [1] | Potency [2] | Potency [3] | Potency [4] | Potency [7] | Potency [8] | Potency [9] | Potency [19]
active: Potency [6] 3.47 µM | Potency [10] 30.6 µM | Potency [12] 3.06 µM | Potency [13] 7.7 µM | Potency [16] 24.3 µM | Potency [17] 21.7 µM | Potency [18] 19.3 µM

CCN(CCC#N)c1ccc(N=Nc2c(Cl)cc([N+](=O)[O-])cc2Cl)cc1
inactive: Potency [1] | Potency [2] | Potency [3] | Potency [4] | Potency [6] | Potency [20] | Potency [7] | Potency [8] | Potency [9] | Potency [13] | Potency [15] | Potency [16] | Potency [17] | Potency [19]

Reference: PubChem BioAssay (Tox21)
